# Bioassay records: PubChem, National Center for Advancing Translational Sciences (NCATS)
# MBNL1 CUG block: blocks human MBNL1 binding to CUG repeat RNA | TR-FRET MBNL1-His/biotin-(CUG)12 binding, 665/545 ratio | Potency, µM (titrated, usually from 57.5 µM), for the others: at the top dose activity change, negative = inhibition, most hits filed as inhibitors | 280,000 tested, 0.036% active; active = well fitted inhibition curve with a large enough effect in the signal ratio, with a control signal flat, not every such curve was filed as active; inconclusive = small, poorly fitted or top-dose-only effect, or effect the other way, or a change in a side signal; inactive = no such curve, though single readings can be large or run the other way; the % refers to the signal ratio; note: potency is the fitted concentration of half-maximal effect; % is set by controls: 0 for no effect and ±100 for the full control effect
#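 Compounds (final 92 nM to 58 uM) are added to His-tagged MBNL1 and biotin-(CUG)12, then terbium anti-His antibody and streptavidin-XL665 (5 nM final). After 60 min at room temperature, the 665/545 nm ratio is read.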
# Glioma ERSR ind: ER stress response induction in glioma | AID 602332 | 420,000 tested, 0.02% active | Potency, µM, for the others: at the highest dose activation, actives largely listed as activators | U87-MG GRP78 promoter luciferase reporter, 16 h; note: potency is the fitted concentration of half-maximal effect; series mostly up to about 76 µM; % of control where 0% means no effect; nearly all actives have a fitted effect of over 35% in size
#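 Stably transfected U87-MG glioma cells carrying a GRP78-based luciferase sensor; 16 h compound incubation. Luminescence end-point read 10 min after Bright-Glo addition at room temperature.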
# Mito fusion yeast: inhibitors of mitochondrial division or activators of mitochondrial fusion | S. cerevisiae fusion-defective mutant growth rescue, CellTiterGlo 48 h | 320,000 tested, 0.23% active | Potency, µM (titrated, usually from 46.1 µM), inactives show at the highest dose growth rescue (activation), most hits filed as activators; note: potency is the fitted concentration of half-maximal effect; % of control where 0% means no effect; nearly all actives have a fitted effect of over 45% in size
#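 Luminescent cell viability in 1536-well qHTS format served as the measure of rescued growth in ts fusion-mutant S. cerevisiae cultured on non-fermentable YPEG for 48 hours at 37C.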
# A-T KAP1 phos: candidate therapy for ataxia-telangiectasia; Potency, µM (top dose mostly 57.5 µM), inactives show top-dose activation, hits mostly activators; AID 485349; F2112 A-T fibroblasts, KAP-1 phosphorylation AlphaLISA; neocarzinostatin DNA damage 30 min before lysis; 320,000 tested, 0.19% active; note: potency is the fitted concentration of half-maximal effect; % of control where 0% means no effect; nearly all actives have a fitted effect of over 45% in size
#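 ATM-like activity read as KAP-1 phosphorylation via AlphaLISA donor/acceptor antibody pairs after lysis and 6 hr at 25C. Cells were ATM-null patient fibroblasts (F2112, hTERT), dosed 60 min, then exposed to the DSB inducer NCS for 30 min.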
# TCR act: activates T cell receptor signaling; primary human leukocytes, anti-CD3, IL-2 HTRF, 48 h; 330,000 tested, under 10 active; AID 504894; Potency, µM (top dose mostly 9.22 µM), for the others: top-dose activation of IL-2 secretion, hits mostly activators; note: % of control where 0% means no effect
#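 Readout: HTRF IL-2, Eu-cryptate/d2 antibody pair, 320nm excitation, 665nm emission. Stimulus: a-CD3 beads, no co-stimulation. Cells: primary human leukocytes. Exposure: 48 hr with compound.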
# ClpP mod: qHTS Assay for Activators of ClpP. AID 651965, 2013. Potency, µM (highest dose often 57.5 µM), without a hit: at the top dose activity change, negative = active. 340,000 tested, 1.9% active. purified B. subtilis ClpP, FRET peptide cleavage, 20 min; active = well fitted falling curve with a large enough effect; inconclusive = small, poorly fitted or top-dose-only effect; inactive = no such curve, though single readings can be large or run the other way; note: potency is the fitted concentration of half-maximal effect; the source files actives as falling curves though it sought activators and does not explain the sign; nearly all actives have a fitted effect of over 65% in size
#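 FRET quenching reversal measured ClpP activation: 10 microg/mL B. subtilis ClpP at pH 8 with the FRET-FV decapeptide, read at 430 nm after 320 nm excitation. The 20-min minus 0-min signal was scaled between DMSO/no-enzyme wells and ADEP (5.8 microM final).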
# ClpP inh valid: validation of B. subtilis ClpP protease hits (inhibitors); Potency, µM (doses to about 57.5 µM), for inactives: top-dose activity change, negative = inhibition, most hits filed as inhibitors; purified B. subtilis ClpP, FRET-FV substrate cleavage, 20 min; 470 tested, 40% active; shares compounds with ClpP mod; note: potency is the fitted concentration of half-maximal effect; % is set by controls: 0 for no effect and ±100 for the full control effect; nearly all actives have a fitted effect of over 70% in size
# Starred values were filed as active, the others as inactive; u = inconclusive; x = no result given; [ ] = dose if it differs, or a comment. The list is not random: actives were taken first. Their share in the collection is about 1.8%. Unless noted, calls come from the whole dose curve; as a rule, active = well fitted curve in the direction sought with a large enough effect; inconclusive = small, poorly fitted or top-dose-only effect, or another doubt; inactive = no such curve, though single readings can be large; an effect the other way counts as inactive or inconclusive.
SMILES,MBNL1 CUG block,Glioma ERSR ind,Mito fusion yeast,A-T KAP1 phos,TCR act,ClpP mod,ClpP inh valid
CN1CCC2(CC1)CCN(C(=O)c1cc(C(F)(F)F)cc(C(F)(F)F)c1)CC2,x,-2%,x,x,x,x,x
O=C(Nc1ccc2nc(SCC(=O)N3CCc4ccccc43)sc2c1)c1ccc(F)cc1,x,-1%,x,x,x,416%,24µM*
Cc1ccc(CC(=O)N2CCN(c3cccc(C(F)(F)F)c3)CC2)cc1,-7%,-6%,13%,1%,5%,10µM*,0%
CC(C)(C)CC(=O)OCC(=O)[C@@]12OC(C)(C)O[C@@H]1C[C@H]1[C@@H]3CCC4=CC(=O)C=C[C@]4(C)[C@@]3(F)[C@@H](O)C[C@]12C,x,-4%,x,x,x,x,x
COc1c(C)cc(C(=O)C2CCCN(S(=O)(=O)N(C)C)C2)cc1C (stereo unspecified),-13%,-2%,-1%,16%,x,2.8µM*,-10%
CCc1nnc(NC(=O)C(CC)c2ccccc2)s1 (stereo unspecified),-5%,-4%,0%,-2%,0%[46.1 µM],-1%,x
COc1cc(=O)n2c(c1C(=O)N1CCc3ccccc3C1)CCN(Cc1ccc(CO)o1)CC2,x,0%,x,x,x,x,x
CC(C)CNC(=O)NC1C(NC(=O)NCC(C)C)N(C)C(=O)N1C (stereo unspecified),-6%,-5%,0%,-7%,1%,44%,0%
CN1C(=O)c2ccc(C(=O)NCc3ccccn3)cc2C1=O,u,0%,0%,8%,6%,-1%,x
Cc1noc(C)c1C(=O)NCCc1ccccc1,-8%,2%,-1%,10%,1%,-1%,x
Cc1ccccc1N(CC(=O)Nc1ccc(S(=O)(=O)N2CCOCC2)cc1)S(C)(=O)=O,-12%,-2%,-3%,-6%,4%,45%,1%
Cc1cc(-c2ccnc(-n3ncc(C(=O)NCc4cccnc4)c3C3CC3)n2)c(C)s1,x,6%,x,x,x,x,x
CCC1(C2CCN(C(=O)c3cc(C)cc(C)c3)CC2)NC(=O)N(CCc2scnc2C)C1=O (stereo unspecified),x,-4%,x,x,x,x,x
C=C(CC[C@]12OC(C(=O)O)C(O)(C(=O)O)C(C(=O)O)(O1)C(OC(=O)/C=C/[C@@H](C)C[C@@H](C)CC)C2O)[C@@H](OC(C)=O)[C@H](C)Cc1ccccc1 (stereo partly specified),x,3%,x,x,x,0%,x
CO/N=C1\C[C@]2(C[C@@H]3C[C@H](C/C=C(/C)C[C@@H](C)/C=C\C=C4\CO[C@@H]5[C@@H](O)C(C)=C[C@@H](C(=O)O3)[C@]45O)O2)O[C@@H](/C(C)=C/C(C)C)[C@H]1C,x,-11%,x,x,x,x,x
Cc1cccc(C)c1NC(=O)C(c1cccc2ccccc12)n1c(=O)c(-c2cc3ccccc3[nH]2)nc2ccccc21 (stereo unspecified),x,x,x,x,x,54%,8%
CC(C)N1CCOC1c1ccccc1 (stereo unspecified),x,-2%,x,x,-1%,7.9µM*,-1%
COc1ccc(-c2nc(NC(=O)c3ccc(OCC(=O)Nc4ccc(F)cc4)c(OC)c3)sc2C)cc1,x,-3%,-6%,8%,0%[46.1 µM],144%,19µM*
Fc1cc(F)c2nc(Nc3nc4cc5c(cc4s3)OCO5)sc2c1,2%,u,5%,32%,5%[46.1 µM],8.9µM*,u
CC[C@H](C)[C@H](NC(=O)[C@H](CC(=O)O)NC(=O)[C@H](CC(C)C)NC(=O)[C@H](Cc1cnc[nH]1)NC(=O)[C@H](C)NC(=O)[C@H](Cc1ccccc1)NC(=O)[C@H](Cc1ccc(O)cc1)NC(=O)[C@@H](NC(=O)[C@H](C)NC(=O)[C@H](CCC(=O)O)NC(=O)[C@H](CCC(=O)O)NC(=O)[C@H](CC(=O)O)NC(=O)CCC(=O)O)C(C)C)C(=O)N[C@H](C(=O)N[C@@H](Cc1c[nH]c2ccccc12)C(=O)O)[C@@H](C)CC,x,-2%,x,x,x,x,x
Cc1ccc(NC(=O)c2oc3ccccc3c2NC(=O)Cc2ccccc2)cc1,x,-1%,x,x,x,145%,u
Cc1cc(=O)oc2cc(OCC(=O)NCCc3ccccc3)ccc12,-1%,-3%,-5%,6%,-5%,x,x
O=S(=O)(c1nccs1)N1CCN(c2nc(-c3cccs3)nc3ccccc23)CC1,x,x,x,x,x,-23%,x
O=C(NCc1ccccc1)C(c1ccc(C(F)(F)F)cc1)n1c(=O)c(-c2cc3ccccc3[nH]2)nc2ccccc21 (stereo unspecified),x,x,x,x,x,28%,-5%
Cc1cc(NC(=O)NC(=O)c2ccccc2NC(=O)CN(C)C)ccc1Oc1ncc(Br)cn1,x,-5%,x,x,-2%,1%,x
SMILES,MBNL1 CUG block,Glioma ERSR ind,Mito fusion yeast,A-T KAP1 phos,TCR act,ClpP mod,ClpP inh valid
CCOc1ccc(CC(=O)Nc2c(C(=O)Nc3ccccc3)oc3ccccc23)cc1OCC,-1%,-8%,10%,3%,-24%,231%,u
O=C(NCCSc1c(-c2ccccc2)[nH]c2ccccc12)c1cc2ccccc2oc1=O,29%,1%,27%,21%,1%,32%,8%
Cc1cccc(N2CCN(C(=O)c3cn(C4CCCCC4)c(=O)c4c3c3ccccc3n4C)CC2)c1C,x,-2%,x,x,x,8.9µM*,-23%
COCCN1CCN(C(=O)c2cnn(-c3nccc(-c4ccco4)n3)c2C2CC2)CC1,x,-5%,x,x,x,x,x
Nc1ncnc2oc(-c3ccco3)c(-c3ccco3)c12,u,-3%,11%,-5%,-6%,8.9µM*,22µM*
Oc1ccc(CNc2cccc(C(F)(F)F)c2)c2cccnc12,x,x,-1%,-3%,x,x,x
O=C(NCc1ccccc1)C(c1cccc2ccccc12)n1c(=O)c(-c2cc3ccccc3[nH]2)nc2ccccc21 (stereo unspecified),x,x,x,x,x,42%,6%
COc1ccc(N2C(=O)NC3CC2(C)Oc2ccc(Br)cc23)cc1OC (stereo unspecified),4%,-2%,-5%,1%,2%,177%,0%
COc1ccccc1C1CC(c2ccco2)=NN1c1ccccc1 (stereo unspecified),10%,-2%,21%,20µM*,-4%[46.1 µM],3.5µM*,27µM*
CS(=O)(=O)c1ccc(C2=C(c3ccccc3)C(=O)OC2)cc1,x,-3%,x,x,3%,1%,x
O=C(NCc1ccc2c(c1)OCO2)c1ccc2c(c1)N(Cc1ccccc1F)C(=O)c1ccccc1S2,x,-4%,x,x,x,-1%,x
CN(C(=O)COC(=O)c1ccccc1NC(=O)c1ccco1)C1CCS(=O)(=O)C1 (stereo unspecified),1%,-3%,-6%,-7%,2%,x,x
O=c1c(-c2cc3ccccc3[nH]2)nc2ccccc2n1C(CCc1ccccc1)c1nc2ccccc2[nH]1 (stereo unspecified),x,x,x,x,x,32%,7%
Cc1ccccc1Nc1c(-c2c[nH]c3ccccc23)nc2ccc(Cl)cn12,x,0%,x,x,x,5µM*,-16%
O=C(Nc1ccccc1Cl)c1cc2c(-c3ccccc3)nn(-c3ccccc3)c2s1,x,-2%,x,x,x,u,19µM*
CCOc1ccc2nc(-c3ccccc3)[nH]c2c1,-4%,-10%,-13%,-1%,0%,7.1µM*,6.9µM*
